# Reference: article PMC7862700, “An all-to-all approach to the identification of sequence-specific readers for epigenetic DNA modifications on cytosine”
# Legend:
# Assay in all cases: DAPPL (digital affinity profiling via proximity ligation, sequencing); 10 mM Tris-HCl pH 7.5, 50 mM NaCl, 1 mM DTT, 4% glycerol, room temperature, 30 min; GST-TFs on glutathione beads, 16-mer random dsDNA library, 0.1% formaldehyde crosslink after washing; high values mean tight binding
# FLI1 = biological target: T1, FLI1 (Homo sapiens, UniProt Q01543 1-452); conditions: protein: recombinant; tags: N-terminal GST; dsDNA, one strand shown
# T1 sequence: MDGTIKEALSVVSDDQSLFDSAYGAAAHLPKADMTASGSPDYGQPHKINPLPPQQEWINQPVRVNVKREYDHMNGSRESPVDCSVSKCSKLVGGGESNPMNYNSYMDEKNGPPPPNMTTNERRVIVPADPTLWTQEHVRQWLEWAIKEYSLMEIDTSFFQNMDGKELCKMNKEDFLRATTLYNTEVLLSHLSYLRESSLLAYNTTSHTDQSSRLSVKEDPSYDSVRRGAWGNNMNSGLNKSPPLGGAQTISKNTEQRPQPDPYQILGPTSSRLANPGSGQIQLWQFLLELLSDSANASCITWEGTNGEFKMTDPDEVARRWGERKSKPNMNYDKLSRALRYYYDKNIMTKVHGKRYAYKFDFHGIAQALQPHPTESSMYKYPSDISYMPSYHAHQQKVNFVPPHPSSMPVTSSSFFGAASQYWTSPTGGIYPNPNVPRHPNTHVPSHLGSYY
# Procedure, shortened: (§1)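 GST fusions of human transcription factors were expressed in yeast and captured with glutathione beads. Once given DNA barcodes and pooled alongside a tag-only sample, they were incubated for 30 min at room temperature with 200 nmole of a random double-stranded 16-mer DNA library in Tris/NaCl/DTT/glycerol buffer, then washed, crosslinked (0.1% formaldehyde), proximity-ligated, PCR-amplified and sequenced on an Illumina NextSeq500. The binding signal of each hexamer is its read frequency for a factor divided by its frequency for the tag-only sample.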
# ELK1 = biological target: T2, ELK1 (Homo sapiens, UniProt P19419 1-428); conditions: protein: recombinant; tags: N-terminal GST; dsDNA, one strand shown
# T2 sequence: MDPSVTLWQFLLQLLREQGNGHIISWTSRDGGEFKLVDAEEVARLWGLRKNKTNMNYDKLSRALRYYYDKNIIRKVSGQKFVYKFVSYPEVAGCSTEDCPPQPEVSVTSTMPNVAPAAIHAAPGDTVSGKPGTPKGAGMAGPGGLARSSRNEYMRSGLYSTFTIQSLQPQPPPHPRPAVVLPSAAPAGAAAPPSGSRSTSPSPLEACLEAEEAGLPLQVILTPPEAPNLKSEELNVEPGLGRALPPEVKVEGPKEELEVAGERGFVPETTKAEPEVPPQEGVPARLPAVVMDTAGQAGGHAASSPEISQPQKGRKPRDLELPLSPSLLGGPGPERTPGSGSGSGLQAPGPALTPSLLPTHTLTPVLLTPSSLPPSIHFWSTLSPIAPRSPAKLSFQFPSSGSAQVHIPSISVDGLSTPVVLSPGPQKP
# Procedure, shortened: as §1
# GABPA = biological target: T3, GABPA (Homo sapiens, UniProt Q06546 1-454); conditions: protein: recombinant; tags: N-terminal GST; dsDNA, one strand shown
# T3 sequence: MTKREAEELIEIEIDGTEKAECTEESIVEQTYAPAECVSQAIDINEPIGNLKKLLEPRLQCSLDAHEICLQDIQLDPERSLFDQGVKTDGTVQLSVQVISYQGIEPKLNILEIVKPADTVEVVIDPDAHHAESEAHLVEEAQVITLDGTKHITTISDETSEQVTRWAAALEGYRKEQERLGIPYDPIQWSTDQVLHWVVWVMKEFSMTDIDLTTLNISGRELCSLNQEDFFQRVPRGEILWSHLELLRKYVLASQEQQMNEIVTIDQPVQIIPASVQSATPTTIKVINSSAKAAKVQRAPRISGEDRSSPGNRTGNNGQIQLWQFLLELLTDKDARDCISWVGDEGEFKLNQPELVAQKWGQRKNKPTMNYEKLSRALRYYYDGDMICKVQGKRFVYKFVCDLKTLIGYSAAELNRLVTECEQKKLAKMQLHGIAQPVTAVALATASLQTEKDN
# Procedure, shortened: as §1
# ERG = biological target: T4, ERG (Homo sapiens, UniProt P11308 1-479); conditions: protein: recombinant; tags: N-terminal GST; dsDNA, one strand shown
# T4 sequence: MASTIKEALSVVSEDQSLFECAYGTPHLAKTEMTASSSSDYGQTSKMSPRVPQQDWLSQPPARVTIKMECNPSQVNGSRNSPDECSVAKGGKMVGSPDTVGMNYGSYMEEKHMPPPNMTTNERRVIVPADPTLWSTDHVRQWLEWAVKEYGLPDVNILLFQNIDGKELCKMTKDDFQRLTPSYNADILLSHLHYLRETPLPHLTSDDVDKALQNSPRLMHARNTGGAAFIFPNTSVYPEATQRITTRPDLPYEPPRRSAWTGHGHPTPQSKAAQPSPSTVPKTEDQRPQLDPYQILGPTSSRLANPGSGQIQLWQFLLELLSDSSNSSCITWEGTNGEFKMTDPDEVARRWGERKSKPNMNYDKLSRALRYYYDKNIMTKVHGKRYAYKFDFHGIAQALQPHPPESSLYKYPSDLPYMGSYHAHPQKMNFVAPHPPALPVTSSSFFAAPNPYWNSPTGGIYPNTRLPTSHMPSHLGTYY
# Procedure, shortened: as §1
# ELF1 = ELF1 (Homo sapiens, UniProt P32519 1-619); conditions: protein: recombinant; tags: N-terminal GST; dsDNA, one strand shown
# Sequence of ELF1 (P32519 whole entry): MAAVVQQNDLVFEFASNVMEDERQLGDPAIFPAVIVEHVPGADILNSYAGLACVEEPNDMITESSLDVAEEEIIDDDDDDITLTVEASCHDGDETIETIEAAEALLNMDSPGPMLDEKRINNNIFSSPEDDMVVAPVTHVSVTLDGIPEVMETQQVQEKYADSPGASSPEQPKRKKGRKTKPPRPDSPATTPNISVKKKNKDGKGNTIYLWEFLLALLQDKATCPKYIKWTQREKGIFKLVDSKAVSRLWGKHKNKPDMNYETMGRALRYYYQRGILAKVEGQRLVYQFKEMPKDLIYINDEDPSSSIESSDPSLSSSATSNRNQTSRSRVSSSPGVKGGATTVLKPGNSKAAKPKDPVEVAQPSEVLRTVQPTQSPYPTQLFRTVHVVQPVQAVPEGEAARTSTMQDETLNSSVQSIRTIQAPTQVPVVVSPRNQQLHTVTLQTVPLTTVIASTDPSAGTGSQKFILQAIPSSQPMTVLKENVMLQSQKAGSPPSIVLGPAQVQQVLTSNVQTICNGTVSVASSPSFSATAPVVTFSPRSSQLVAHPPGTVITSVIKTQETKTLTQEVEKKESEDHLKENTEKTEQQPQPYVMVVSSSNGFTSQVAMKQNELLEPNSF
# Procedure, shortened: as §1
# EHF = biological target: T5, EHF (Homo sapiens, UniProt Q9NZC4 1-300); conditions: protein: recombinant; tags: N-terminal GST; dsDNA, one strand shown
# T5 sequence: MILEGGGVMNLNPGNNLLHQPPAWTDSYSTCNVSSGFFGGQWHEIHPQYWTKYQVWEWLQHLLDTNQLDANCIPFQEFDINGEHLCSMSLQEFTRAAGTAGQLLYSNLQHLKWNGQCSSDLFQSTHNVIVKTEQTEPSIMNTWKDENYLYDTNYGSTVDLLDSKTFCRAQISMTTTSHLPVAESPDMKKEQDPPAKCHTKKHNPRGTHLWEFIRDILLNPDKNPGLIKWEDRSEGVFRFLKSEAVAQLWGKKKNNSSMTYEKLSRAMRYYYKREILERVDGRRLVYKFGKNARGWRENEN
# Procedure, shortened: as §1
# SPI1 = SPI1 (Homo sapiens, UniProt P17947 1-270); conditions: protein: recombinant; tags: N-terminal GST; dsDNA, one strand shown
# Procedure, shortened: as §1
# SPIB = SPIB (Homo sapiens, UniProt Q01892 1-262); conditions: protein: recombinant; tags: N-terminal GST; dsDNA, one strand shown
# Sequence of SPIB (Q01892 whole entry): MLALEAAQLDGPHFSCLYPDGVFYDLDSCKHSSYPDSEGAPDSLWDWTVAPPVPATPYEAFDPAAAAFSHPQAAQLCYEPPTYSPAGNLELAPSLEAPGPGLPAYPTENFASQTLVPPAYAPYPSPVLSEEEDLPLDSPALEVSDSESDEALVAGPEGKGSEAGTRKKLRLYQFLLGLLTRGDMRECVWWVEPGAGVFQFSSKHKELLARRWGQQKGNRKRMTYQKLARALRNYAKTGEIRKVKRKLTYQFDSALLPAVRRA
# Procedure, shortened: as §1
# ELK3 = biological target: T6, ELK3 (Homo sapiens, UniProt P41970 1-407); conditions: protein: recombinant; tags: N-terminal GST; dsDNA, one strand shown
# T6 sequence: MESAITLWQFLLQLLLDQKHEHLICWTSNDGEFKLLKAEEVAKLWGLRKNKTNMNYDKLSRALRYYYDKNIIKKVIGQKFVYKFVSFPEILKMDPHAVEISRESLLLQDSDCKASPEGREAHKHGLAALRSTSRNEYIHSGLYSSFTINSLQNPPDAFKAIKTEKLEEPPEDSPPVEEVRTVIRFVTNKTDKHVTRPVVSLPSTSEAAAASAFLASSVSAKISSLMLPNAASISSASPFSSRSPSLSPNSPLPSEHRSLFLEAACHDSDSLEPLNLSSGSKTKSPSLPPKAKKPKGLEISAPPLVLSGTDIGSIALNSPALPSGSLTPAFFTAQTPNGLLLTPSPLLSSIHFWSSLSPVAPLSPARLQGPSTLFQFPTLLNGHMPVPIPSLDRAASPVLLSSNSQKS
# Procedure, shortened: as §1
# FEV = biological target: T7, FEV (Homo sapiens, UniProt Q99581 1-238); conditions: protein: recombinant; tags: N-terminal GST; dsDNA, one strand shown
# T7 sequence: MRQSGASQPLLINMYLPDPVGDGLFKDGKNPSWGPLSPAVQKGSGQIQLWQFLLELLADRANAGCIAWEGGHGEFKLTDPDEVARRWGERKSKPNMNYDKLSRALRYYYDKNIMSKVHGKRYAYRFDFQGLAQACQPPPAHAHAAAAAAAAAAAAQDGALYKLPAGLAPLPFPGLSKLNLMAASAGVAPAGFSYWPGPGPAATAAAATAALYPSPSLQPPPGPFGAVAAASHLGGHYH
# Procedure, shortened: as §1
# ETV5 = ETV5 (Homo sapiens, UniProt P41161 1-510); conditions: protein: recombinant; tags: N-terminal GST; dsDNA, one strand shown
# Sequence of ETV5 (P41161 whole entry): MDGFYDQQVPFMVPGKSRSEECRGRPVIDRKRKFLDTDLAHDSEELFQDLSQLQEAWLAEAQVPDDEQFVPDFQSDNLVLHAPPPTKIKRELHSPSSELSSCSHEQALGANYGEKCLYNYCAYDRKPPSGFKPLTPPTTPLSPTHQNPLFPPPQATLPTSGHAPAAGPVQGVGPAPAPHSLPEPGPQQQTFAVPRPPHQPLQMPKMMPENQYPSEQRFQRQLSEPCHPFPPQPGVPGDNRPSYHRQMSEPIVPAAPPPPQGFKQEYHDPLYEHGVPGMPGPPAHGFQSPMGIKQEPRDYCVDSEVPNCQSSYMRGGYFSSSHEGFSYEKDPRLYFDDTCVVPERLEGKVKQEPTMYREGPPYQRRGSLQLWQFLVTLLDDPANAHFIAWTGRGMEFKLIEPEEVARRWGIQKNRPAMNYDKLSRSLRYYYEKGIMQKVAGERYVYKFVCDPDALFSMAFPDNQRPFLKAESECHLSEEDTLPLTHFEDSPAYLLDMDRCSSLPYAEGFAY
# Procedure, shortened: as §1
# HSF1 = HSF1 (Homo sapiens, UniProt Q00613 1-529); conditions: protein: recombinant; tags: N-terminal GST; chain copies: 3; dsDNA, one strand shown
# Sequence of HSF1 (Q00613 whole entry): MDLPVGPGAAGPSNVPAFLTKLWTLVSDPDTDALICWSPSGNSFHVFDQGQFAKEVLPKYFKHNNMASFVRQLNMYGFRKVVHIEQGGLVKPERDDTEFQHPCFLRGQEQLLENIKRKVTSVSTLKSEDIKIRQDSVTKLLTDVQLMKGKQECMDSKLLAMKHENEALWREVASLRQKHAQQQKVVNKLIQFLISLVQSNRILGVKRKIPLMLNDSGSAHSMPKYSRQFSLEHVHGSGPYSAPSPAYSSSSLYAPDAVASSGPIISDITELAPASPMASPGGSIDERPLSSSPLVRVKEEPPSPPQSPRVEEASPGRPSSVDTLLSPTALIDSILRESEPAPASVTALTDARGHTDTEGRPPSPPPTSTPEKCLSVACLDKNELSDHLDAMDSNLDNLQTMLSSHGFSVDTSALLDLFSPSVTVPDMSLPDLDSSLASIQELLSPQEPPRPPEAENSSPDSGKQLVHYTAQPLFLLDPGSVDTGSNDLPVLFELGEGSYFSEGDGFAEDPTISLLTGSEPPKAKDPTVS
# Procedure, shortened: as §1
# SPIC = biological target: T8, SPIC (Homo sapiens, UniProt Q8N5J4 1-248); conditions: protein: recombinant; tags: N-terminal GST; dsDNA, one strand shown
# T8 sequence: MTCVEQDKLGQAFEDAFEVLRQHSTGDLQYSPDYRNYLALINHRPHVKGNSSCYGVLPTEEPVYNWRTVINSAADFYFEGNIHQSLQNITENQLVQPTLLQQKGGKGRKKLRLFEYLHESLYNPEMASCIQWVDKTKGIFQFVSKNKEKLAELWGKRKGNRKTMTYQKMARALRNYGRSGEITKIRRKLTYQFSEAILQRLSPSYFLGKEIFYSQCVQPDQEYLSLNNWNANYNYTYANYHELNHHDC
# Procedure, shortened: as §1
# ELF4 = ELF4 (Homo sapiens, UniProt Q99607 1-663); conditions: protein: recombinant; tags: N-terminal GST; dsDNA, one strand shown
# Sequence of ELF4 (Q99607 whole entry): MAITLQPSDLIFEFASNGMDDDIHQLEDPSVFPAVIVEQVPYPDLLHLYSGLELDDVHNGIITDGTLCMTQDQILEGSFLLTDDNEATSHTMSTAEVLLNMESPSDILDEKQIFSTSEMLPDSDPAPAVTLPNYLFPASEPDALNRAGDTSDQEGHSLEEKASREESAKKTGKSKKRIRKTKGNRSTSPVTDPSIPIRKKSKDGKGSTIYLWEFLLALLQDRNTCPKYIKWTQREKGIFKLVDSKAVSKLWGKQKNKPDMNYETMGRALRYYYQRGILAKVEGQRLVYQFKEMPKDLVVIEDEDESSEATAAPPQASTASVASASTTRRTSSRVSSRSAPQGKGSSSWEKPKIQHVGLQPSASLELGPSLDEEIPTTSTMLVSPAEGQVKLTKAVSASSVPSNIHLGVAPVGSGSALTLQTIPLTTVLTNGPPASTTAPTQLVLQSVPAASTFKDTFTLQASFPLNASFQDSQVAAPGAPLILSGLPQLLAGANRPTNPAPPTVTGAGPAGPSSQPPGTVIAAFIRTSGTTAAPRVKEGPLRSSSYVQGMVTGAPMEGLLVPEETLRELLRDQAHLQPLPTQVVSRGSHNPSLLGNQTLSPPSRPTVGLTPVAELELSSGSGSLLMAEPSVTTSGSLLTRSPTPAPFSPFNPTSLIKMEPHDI
# Procedure, shortened: as §1
# ELK4 = biological target: T9, ELK4 (Homo sapiens, UniProt P28324-2 1-405); conditions: protein: recombinant; tags: N-terminal GST; dsDNA, one strand shown
# T9 sequence: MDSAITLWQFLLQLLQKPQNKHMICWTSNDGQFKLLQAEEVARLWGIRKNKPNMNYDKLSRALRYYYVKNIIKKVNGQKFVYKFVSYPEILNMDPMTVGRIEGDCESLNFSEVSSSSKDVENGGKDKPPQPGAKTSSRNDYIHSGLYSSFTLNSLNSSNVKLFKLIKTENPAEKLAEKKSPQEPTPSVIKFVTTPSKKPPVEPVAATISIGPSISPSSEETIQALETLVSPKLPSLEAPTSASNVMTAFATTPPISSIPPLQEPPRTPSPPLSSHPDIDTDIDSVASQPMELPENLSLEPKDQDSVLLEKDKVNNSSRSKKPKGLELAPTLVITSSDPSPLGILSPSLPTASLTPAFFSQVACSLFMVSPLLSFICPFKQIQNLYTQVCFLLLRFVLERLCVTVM
# Procedure, shortened: as §1
# ETV2 = biological target: T10, ETV2 (Homo sapiens, UniProt O00321 1-342); conditions: protein: recombinant; tags: N-terminal GST; dsDNA, one strand shown
# T10 sequence: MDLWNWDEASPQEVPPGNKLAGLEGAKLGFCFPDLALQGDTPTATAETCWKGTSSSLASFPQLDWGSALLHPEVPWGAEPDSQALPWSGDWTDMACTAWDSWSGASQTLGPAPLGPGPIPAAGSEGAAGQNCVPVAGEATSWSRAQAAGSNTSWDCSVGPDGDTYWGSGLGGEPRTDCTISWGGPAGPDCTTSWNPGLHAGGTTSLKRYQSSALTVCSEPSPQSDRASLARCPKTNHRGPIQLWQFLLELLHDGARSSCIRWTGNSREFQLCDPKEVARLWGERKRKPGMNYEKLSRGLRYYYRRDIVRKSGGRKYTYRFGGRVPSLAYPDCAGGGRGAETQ
# Procedure, shortened: as §1
# ELF3 = biological target: T11, ELF3 (Homo sapiens, UniProt P78545 1-371); conditions: protein: recombinant; tags: N-terminal GST; dsDNA, one strand shown
# T11 sequence: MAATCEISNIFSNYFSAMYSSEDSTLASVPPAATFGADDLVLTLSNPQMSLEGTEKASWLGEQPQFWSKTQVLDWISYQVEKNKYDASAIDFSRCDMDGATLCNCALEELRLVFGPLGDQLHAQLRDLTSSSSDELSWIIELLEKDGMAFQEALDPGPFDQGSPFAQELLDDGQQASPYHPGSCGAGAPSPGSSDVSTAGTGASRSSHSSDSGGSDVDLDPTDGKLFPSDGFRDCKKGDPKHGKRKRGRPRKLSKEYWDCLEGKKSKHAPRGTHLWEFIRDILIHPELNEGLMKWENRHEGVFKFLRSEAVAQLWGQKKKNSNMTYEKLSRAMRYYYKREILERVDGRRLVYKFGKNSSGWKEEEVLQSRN
# Procedure, shortened: as §1
# CRX = CRX (Homo sapiens, UniProt O43186 1-299); conditions: protein: recombinant; tags: N-terminal GST; dsDNA, one strand shown
# Sequence of CRX (O43186 whole entry): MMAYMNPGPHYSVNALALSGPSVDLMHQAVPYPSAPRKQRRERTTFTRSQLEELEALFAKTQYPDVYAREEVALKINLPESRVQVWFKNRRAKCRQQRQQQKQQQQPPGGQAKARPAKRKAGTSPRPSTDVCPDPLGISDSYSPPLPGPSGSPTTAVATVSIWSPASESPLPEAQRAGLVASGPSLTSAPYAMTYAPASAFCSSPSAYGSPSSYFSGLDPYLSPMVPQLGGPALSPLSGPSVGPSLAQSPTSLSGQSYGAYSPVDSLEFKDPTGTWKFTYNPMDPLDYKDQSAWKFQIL
# Procedure, shortened: as §1
# ETV1 = ETV1 (Homo sapiens, UniProt P50549 1-477); conditions: protein: recombinant; tags: N-terminal GST; dsDNA, one strand shown
# Sequence of ETV1 (P50549 whole entry): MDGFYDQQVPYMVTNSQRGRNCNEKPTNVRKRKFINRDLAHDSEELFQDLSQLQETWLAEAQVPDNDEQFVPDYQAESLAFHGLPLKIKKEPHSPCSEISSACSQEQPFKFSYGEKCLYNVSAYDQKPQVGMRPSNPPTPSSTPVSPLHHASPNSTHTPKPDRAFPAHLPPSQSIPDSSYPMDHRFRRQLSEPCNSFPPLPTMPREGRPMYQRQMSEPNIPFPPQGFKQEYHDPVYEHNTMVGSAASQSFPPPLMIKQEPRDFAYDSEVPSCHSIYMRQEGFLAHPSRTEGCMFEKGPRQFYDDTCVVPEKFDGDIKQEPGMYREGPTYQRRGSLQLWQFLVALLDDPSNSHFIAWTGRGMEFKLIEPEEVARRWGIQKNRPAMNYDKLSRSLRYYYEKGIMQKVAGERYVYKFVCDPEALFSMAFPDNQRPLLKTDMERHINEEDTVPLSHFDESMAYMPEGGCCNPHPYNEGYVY
# Procedure, shortened: as §1
sequence,measurement,setting,value
TTGCAC,binding signal,FLI1,"1.3 fold enrichment (6-mer frequency, TF over GST control)"
same,binding signal,ELK1,"1.32 fold enrichment (6-mer frequency, TF over GST control)"
same,binding signal,GABPA,"1.27 fold enrichment (6-mer frequency, TF over GST control)"
same,binding signal,ERG,"1.27 fold enrichment (6-mer frequency, TF over GST control)"
same,binding signal,ELF1,"1.28 fold enrichment (6-mer frequency, TF over GST control)"
same,binding signal,EHF,"1.21 fold enrichment (6-mer frequency, TF over GST control)"
same,binding signal,SPI1,"1.26 fold enrichment (6-mer frequency, TF over GST control)"
same,binding signal,SPIB,"1.16 fold enrichment (6-mer frequency, TF over GST control)"
same,binding signal,ELK3,"1.34 fold enrichment (6-mer frequency, TF over GST control)"
same,binding signal,FEV,"1.24 fold enrichment (6-mer frequency, TF over GST control)"
same,binding signal,ETV5,"1.24 fold enrichment (6-mer frequency, TF over GST control)"
same,binding signal,HSF1,"1.1 fold enrichment (6-mer frequency, TF over GST control)"
same,binding signal,SPIC,"1.07 fold enrichment (6-mer frequency, TF over GST control)"
same,binding signal,ELF4,"1.31 fold enrichment (6-mer frequency, TF over GST control)"
same,binding signal,ELK4,"1.31 fold enrichment (6-mer frequency, TF over GST control)"
same,binding signal,ETV2,"1.22 fold enrichment (6-mer frequency, TF over GST control)"
same,binding signal,ELF3,"1.23 fold enrichment (6-mer frequency, TF over GST control)"
same,binding signal,CRX,"1.11 fold enrichment (6-mer frequency, TF over GST control)"
same,binding signal,ETV1,"1.22 fold enrichment (6-mer frequency, TF over GST control)"
